“And” between values parts separate entries of the source, which are not always exact repeats. Equal values may be shown once. Hit rate of the full screen: of about 260,000 compounds, about 1,500 (0.58%) were called active. Another 5% or so got no clear call; they are omitted.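 Rule for the calls: active = inhibition above a set limit at one or more doses, reproduced on every date tested; inconclusive = results disagree between test dates, or hit never tested in dose response; inactive = the rest.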 A selection follows. Entries with a potency or affinity are not part of this list.
Molecular target: Virion infectivity factor (Human immunodeficiency virus type 1 group M subtype B (isolate BH10)) + Virion infectivity factor (Human immunodeficiency virus type 1 group M subtype B (isolate BRU/LAI)) + Virion infectivity factor (Human immunodeficiency virus type 1 group M subtype B (isolate PCV12)) + Virion infectivity factor (Human immunodeficiency virus type 1 group M subtype B (isolate HXB2)) + DNA dC->dU-editing enzyme APOBEC-3G (Homo sapiens) (UniProt P69720+P69721+P69722+P69723+Q9HC16)
Experiment: HIV-1 Vif–A3G interaction blockers – biochemical, TR-FRET, GST-Vif 1-94, biotin-A3G peptide, dose response retest, primary screen (AID 1117319);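 note: Vif residues 1-94 fused to GST binding biotinylated APOBEC3G peptide 110-148; 0% = full assay without inhibitor and 100% = GST in place of GST-Vif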
Conditions: TR-FRET GST-Vif / biotin-A3G peptide binding; active compounds read high

| SMILES | inhibition |
| --- | --- |
| COc1cc(NCCCCCCCN)c2ncccc2c1 | 3.69% (inactive) |
| COc1cc(NC(C)CCCNC(C)C)c2ncccc2c1OC (stereo not drawn) | 3.4% (inactive) |
| COC(=O)c1cc(NC(=O)COC(=O)CCc2c[nH]c3ccccc23)cc(C(=O)OC)c1 | 2.64% (inactive) |
| O=C1N=C(N2CCOCC2)S/C1=C/c1ccc(-c2ccccc2Cl)o1 | 7.88% (inactive) |
| CC(=O)N1CC(=O)N(Cc2ccccc2)/C(=C/c2ccccc2)C1=O | 7.17% (inactive) |
| O=C1CC(/C=C/c2ccncc2)=Nc2ccccc2N1 | 3.89% (inactive) |
| O=C1CC(/C=C/c2ccccc2)=Nc2ccccc2N1 | 4.19% (inactive) |
| CC1=C([N+](=O)[O-])C(c2ccc(Cl)cc2)NC(=O)N1C (stereo not drawn) | 6.98% (inactive) |
| FC(F)(F)c1ccc(N2CCN(Cc3ccc4c(c3)OCO4)CC2)nc1 | -10.1% (inactive) |
| CCOC(=O)C1=C(N)OC2=C(C(=O)CC(C)(C)C2)C1c1ccoc1 (stereo not drawn) | -2.95% (inactive) |
| CC(C)NC(=O)COc1ccc(Cl)cc1Cl | -3.29% (inactive) |
| Cc1ccc(C(=O)/C=C/Nc2cccc(O)c2)cc1 | 1.59% (inactive) |
| C/C(=C\C(=O)c1ccc(Br)cc1)Nc1cccc(Cl)c1 | -2.57% (inactive) |
| O=C(Cc1ccccc1)NNC1CC(=O)N(c2ccc(Cl)cc2)C1=O (stereo not drawn) | 8.41% (inactive) |
| Cc1ccnc(SCc2cc(=O)c(OC(=O)c3ccccc3)co2)n1 | 6.36% (inactive) |
| CCN(CC)c1ccc(C(=S)NCc2ccccc2)cc1 | 7.25% (inactive) |
| CCN(CC)c1ccc(NC(=O)Nc2ccccc2)cc1 | 5.11% (inactive) |
| COc1ccccc1NC(=O)C(C)N1C(=O)C2CCCCC2C1=O (stereo not drawn) | 9.66% (inactive) |
| COc1ccc(CCNC(=S)Nc2cc(C)ccc2C)cc1 | 2.7% (inactive) |
| COC(=O)/C=C1\SC(=Nc2ccc(OC)cc2)NC1=O | -0.91% (inactive) |
| O=C1NC(=Nc2ccc3ccccc3c2)S/C1=C/c1ccco1 | -0.8% (inactive) |
| COc1ccc(N=C2NC(=O)/C(=C/C=C/c3ccccc3)S2)cc1 | -3.43% (inactive) |
| Cn1cccc1/C=C1\SC(=Nc2ccc(O)cc2)NC1=O | -0.29% (inactive) |
| COc1ccc2c(c1OC)C(=O)OC2CC(=O)c1ccc2c(c1)OCO2 (stereo not drawn) | -2.78% (inactive) |
| CCOC(=O)CSc1ccc2nnc(-c3ccncc3)n2n1 | 3.55% (inactive) |

| SMILES | inhibition |
| --- | --- |
| Cc1ccc(NC(=O)C2CCC2)cc1S(=O)(=O)N1CCCCCC1 | 0.74% (inactive) |
| O=S(=O)(NCC(c1cccnc1)N1CCOCC1)c1ccc(Cl)cc1 (stereo not drawn) | 1.91% (inactive) |
| CC(C)c1ccccc1NC(=O)Cn1c(/C=C/c2ccccc2)nc2ccccc21 | 2.28% (inactive) |
| Cc1cc(N/N=C/c2ccc(N(C)C)cc2)nc(NCc2ccccc2)n1 | 7.69% (inactive) |
| CC(=O)c1ccc(S(=O)(=O)NCc2cccnc2)cc1 | 0.59% (inactive) |
| COc1cc(C(C)=O)ccc1OCC(=O)N1CCCC1c1ccc2c(c1)OCCCO2 (stereo not drawn) | -2.26% (inactive) |
| CCCCn1c(SCC(=O)NCCOC)nc2ccc(N3CCOCC3)cc2c1=O | 32.1% (inactive) and 5.24% (inactive) |
| CCCCn1c(SCC(=O)NCc2ccccc2)nc2ccc(N3CCOCC3)cc2c1=O | 18.7% (inactive) |
| CCCC(=O)Nc1cc(C)c(NC(=O)Cc2ccccc2)cn1 | -1.31% (inactive) |
| CCN(CC)c1cc(Cl)c2nonc2c1N | 0.28% (inactive) |
| Nc1c(N2CCCC2)cc(Cl)c2nonc12 | 22.8% (inactive) |
| CCOC(=O)N1CCN(C(=O)c2c(-c3ccccc3)noc2C)CC1 | -4.55% (inactive) |
| O=C(NCc1ccco1)c1cc(-c2ccccc2)on1 | -2.43% (inactive) |
| COc1cccc(-c2cc(C(=O)NCc3ccco3)no2)c1 | 2.27% (inactive) |
| Cc1onc(-c2c(F)cccc2Cl)c1C(=O)NCc1ccco1 | 0.03% (inactive) |
| Cc1onc(-c2c(Cl)cccc2Cl)c1C(=O)NCc1ccco1 | 2.61% (inactive) |
| O=C(NCCCn1ccnc1)C(=O)NCC1OCCN1S(=O)(=O)c1ccccc1 (stereo not drawn) | 20.3% (inactive) |
| Cc1ccc(S(=O)(=O)N2CCCc3ccccc32)cc1 | 3.67% (inactive) |
| Cc1ccc(-c2sc(C(=O)NN)c(C)c2C#N)cc1 | -0.1% (inactive) |
| CCc1noc(C)c1C(=O)NC1CCCc2c1cnn2-c1cc(C)cc(C)c1 (stereo not drawn) | -1.36% (inactive) |
| O=C1N[C@@H](c2ccccc2)COC(=O)[C@H](Cc2ccc(F)cc2)CC/C=C/C[C@H]1CC(=O)N(CCO)Cc1ccccc1 | 3.93% (inactive) |
| COc1cccc(-c2cccc(NC(=O)C3CCN(CCCn4cccn4)CC3)c2)c1 | 6% (inactive) |
| CCn1nc(C(=O)Nc2cc(Cl)ccc2-n2cncn2)c2ccccc2c1=O | -6.28% (inactive) |
| C=CCn1c(O)c(C(CC)=Nc2ccccc2NC(=O)CC)c(=O)[nH]c1=O | 30.8% (inactive) |
| C=CCn1c(O)c(C(CC)=NCc2cccnc2)c(=O)[nH]c1=O | 7.28% (inactive) |

| SMILES | inhibition |
| --- | --- |
| Cc1ccc(OCc2n[nH]c(=S)n2Cc2ccccc2)cc1 | 24.6% (inactive) |
| O=C(Cc1ccccc1)Nc1ccc(N2CCN(Cc3ccccc3F)CC2)cc1 | 6.73% (inactive) |
| COC(=O)C1CCN(C(=O)CCCOc2ccccc2)CC1 | 8.9% (inactive) |
| CC(=O)Nc1ccc(SCC(=O)Nc2ccccc2N2CCOCC2)cc1 | -9.09% (inactive) |
| COC(=O)c1cc(C(=O)OC)cc(S(=O)(=O)Nc2ccc(Cl)c(N)c2)c1 | -4.45% (inactive) |
| Oc1ccc(/C=N/n2c(-c3ccco3)csc2=Nc2cccnc2)c(O)c1 | 21% (inactive) |
| CN=c1scc(C)n1/N=C/c1ccc2c(c1)OCO2 | 13.4% (inactive) |
| C=CCN=c1scc(-c2ccccc2)n1/N=C/c1ccccn1 | 11.2% (inactive) |
| COc1ccc(O)c(/C=N/n2c(-c3ccco3)csc2=Nc2cccnc2)c1 | 6.77% (inactive) |
| CN1CCN(CC(O)COc2ccccc2)CC1 (stereo not drawn) | -7.2% (inactive) |
| CCCCNc1oc(-c2cccs2)nc1S(=O)(=O)c1ccccc1 | -0.64% (inactive) |
| CC(C)(CNC(=O)c1cccs1)CNC(=O)c1cccs1 | 0.17% (inactive) |
| O=C(CSc1nccc(=O)[nH]1)NCc1ccc2c(c1)OCO2 | 3.96% (inactive) |
| CCOC(=O)N1CCN(CC(O)COCCC23CC4CC(CC(C4)C2)C3)CC1 (stereo not drawn) | 13.8% (inactive) |
| O=c1c2c3c(sc2nc2n1CCCCC2)CCCCC3 | 0.94% (inactive) |
| O=C1CCCc2c1sc1nc3n(c(=O)c21)CCCCC3 | 2.33% (inactive) |
| Nc1ncnc2c1CN(Cc1ccccc1)CC2 | -5.85% (inactive) |
| CC1(C)CC(=O)C2=C(C1)OC(N)=C(C#N)C2c1ccccc1 (stereo not drawn) | 3.85% (inactive) |
| N#CC1(Nc2ccc([N+](=O)[O-])cc2)CCCC1 | 10.3% (inactive) |
| CCOC(=O)C1=C(COC(=O)/C=C/c2ccc(Cl)cc2)NC(=O)NC1C (stereo not drawn) | 2.25% (inactive) |
| CCOC(=O)C1=C(COC(=O)/C=C/c2ccc(C)o2)NC(=O)NC1C (stereo not drawn) | -5.28% (inactive) |
| O=C(O)/C=C/c1ccccc1Oc1ccccc1 | -6.82% (inactive) |
| Cc1ccc(N=C2NC(=O)/C(=C/c3cccn3C)S2)cc1C | -3.5% (inactive) |
| COc1ccc(CCNc2cc(C)nc3c(-c4ccccc4OC)cnn23)cc1OC | 3.45% (inactive) |
| CC(C)(CO)CN1CCC(n2nccc2NC(=O)C2CCCC2)CC1 | -9.4% (inactive) |

| SMILES | inhibition |
| --- | --- |
| CCNC(=O)N1c2ccc(OC)cc2C(C)=CC1(C)C | 18.1% (inactive) |
| COc1ccc2c(c1)C(C)=CC(C)(C)N2C(=O)Nc1ccccc1 | 1.41% (inactive) |
| COc1cccc(C(C#N)N2CCOCC2)c1 (stereo not drawn) | -0.56% (inactive) |
| C/C(=N\NC(=O)CCc1ccc(S(=O)(=O)N2CCOCC2)cc1)c1ccc(OC(F)F)cc1 | 18.9% (inactive) |
| CC(NC(=O)c1ccc(Cn2cc([N+](=O)[O-])cn2)cc1)c1ccccc1 (stereo not drawn) | -7.96% (inactive) |
| O=C1C(Cl)=C(N2CCOCC2)C(=O)N1c1ccc(Br)cc1 | 12.4% (inactive) |
| O=C1C(Cl)=C(N2CCCCCC2)C(=O)N1c1ccccc1 | 4.82% (inactive) |
| CCOc1ccccc1C(=O)NC(C(=O)OCC(=O)NNC(=O)c1cccs1)C(C)C (stereo not drawn) | -2.67% (inactive) |
| Cc1cc(NN)nc2ccc(Cl)cc12 | 21% (inactive) |
| O=C(Cc1csc(Nc2nc(=S)[nH]c3ccccc23)n1)NCc1ccc(Cl)cc1 | 3.88% (inactive) |
| Cc1cc(SCc2ccc(C(F)(F)F)cc2)nc(=O)[nH]1 | 4.23% (inactive) |
| Clc1cccc(-c2cc3nc4c(c(NCc5ccco5)n3n2)CCCC4)c1 | -4.82% (inactive) |
| Cc1cccc(-c2cc3nc4c(c(NCc5ccco5)n3n2)CCCC4)c1 | 3.78% (inactive) |
| c1coc(-c2nnc(SCc3cn4ccccc4n3)o2)c1 | 2.16% (inactive) |
| Brc1ccc(CSc2nnc(-c3ccco3)o2)cc1 | -2.39% (inactive) |
| COc1ccc(-c2c(C)n([O-])c(C)c(-c3ccccc3)[n+]2=O)cc1OC | -6.67% (inactive) |
| Cc1cccc(OCc2nnc(SCC(=O)Nc3ccc(C)c(Cl)c3)o2)c1 | -12% (inactive) |
| Cc1cc(C)cc(NC(=O)CN(C)CC(=O)N(CC(C)C)c2c(N)n(CC(C)C)c(=O)[nH]c2=O)c1 | 1.78% (inactive) |
| O=C(O)c1ccccc1Nc1ccccc1C(=O)O | 5.44% (inactive) |
| COc1cc(-c2ccc(NC(C)=O)c(OC)c2)ccc1NC(C)=O | 1.06% (inactive) |
| CCOc1cc(-n2nc(C)c(C#N)c2N)nc(SC)n1 | -1.98% (inactive) |
| COc1cccc(/C=C2\CCCCC2=O)c1 | 8.63% (inactive) |
| CC(NC(=O)C12CC3CC(C1)CC(n1cncn1)(C3)C2)C12CC3CC(CC(C3)C1)C2 (stereo not drawn) | -7.08% (inactive) |
